From PubChem
TDP1 cell noCPT: qHTS for Inhibitors of human tyrosyl-DNA phosphodiesterase 1 (TDP1): qHTS in cells in absence of CPT; DT40 Tdp1-/- hTDP1 cells, no CPT, ATP luminescence, 48 h; Potency, µM (titrated, usually from 46.2 µM), without a hit: top-dose activity change, negative = growth inhibition, most hits filed as inhibitors; 420,000 compounds, 15% hits; also: potency is read from the fitted curve at half-maximal effect; % is scaled to controls: 0 for no effect and ±100 for the full control effect; nearly all actives have a fitted effect of over 55% in size
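A cellular qHTS used chicken DT40 cells lacking endogenous Tdp1 but carrying stably transfected human TDP1. Compounds were applied without camptothecin, and cell growth kinetics were judged by ATP-dependent luminescence after ≥48 hr.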
TGFb SMAD3 inh: qHTS for Inhibitors of TGF-b. HepG2 CAGA-GFP TGF-b/SMAD3 reporter, GFP fluorescence, 18 h; TGF-beta stimulated, 500 pg/mL final. Potency, µM (highest dose often 46.1 µM), inactives show top-dose activity, negative = inhibition, hits mostly inhibitors. 410,000 compounds, 1.2% hits. AID 588855, 2011; also: potency is read from the fitted curve at half-maximal effect; % is scaled to controls: 0 for no effect and ±100 for the full control effect; nearly all actives have a fitted effect of over 65% in size
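Per well, imaged GFP fluorescence of HEPG2 CAGA-GFP cells gives the signal; cells get compound, then TGF-beta (500 pg/mL final), 18 h at 37 degrees C; %Activity versus -TGF-beta and +DMSO controls.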
TDP1 inh: qHTS Assay for Inhibitors of Tyrosyl-DNA Phosphodiesterase (TDP1) | Tyrosyl-DNA phosphodiesterase 1 (Homo sapiens), Q9NUW8 | recombinant TDP1, AlphaScreen DNA substrate cleavage | Potency, µM (titrated, usually from 130 µM), inactives show top-dose activity change, negative = inhibition, usual class: inhibitors | 350,000 compounds, 0.28% hits | AID 485290, 2010; also: potency is read from the fitted curve at half-maximal effect; % is scaled to controls: 0 for no effect and ±100 for the full control effect; nearly all actives have a fitted effect of over 40% in size
Target sequence (Q9NUW8 whole entry, looked up): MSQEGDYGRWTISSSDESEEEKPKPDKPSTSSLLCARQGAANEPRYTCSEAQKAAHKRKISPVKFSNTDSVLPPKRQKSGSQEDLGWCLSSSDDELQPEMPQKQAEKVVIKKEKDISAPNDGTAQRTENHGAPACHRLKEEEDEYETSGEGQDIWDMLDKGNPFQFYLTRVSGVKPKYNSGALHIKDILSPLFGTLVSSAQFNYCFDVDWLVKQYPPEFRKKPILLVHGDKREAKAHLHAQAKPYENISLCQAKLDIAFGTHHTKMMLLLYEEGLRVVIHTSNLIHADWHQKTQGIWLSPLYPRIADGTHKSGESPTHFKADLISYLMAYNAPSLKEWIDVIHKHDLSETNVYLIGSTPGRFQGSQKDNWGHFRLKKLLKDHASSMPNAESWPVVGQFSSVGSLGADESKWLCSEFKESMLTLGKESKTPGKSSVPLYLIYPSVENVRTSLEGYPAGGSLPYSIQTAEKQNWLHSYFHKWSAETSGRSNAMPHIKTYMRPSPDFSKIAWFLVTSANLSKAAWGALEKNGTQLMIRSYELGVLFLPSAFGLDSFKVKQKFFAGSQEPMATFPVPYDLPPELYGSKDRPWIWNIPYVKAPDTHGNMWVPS
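E. coli-derived human Tdp1, 1 nM final. Cpd preinc 15 min RT; substrate 15 nM final, 5 min RT; AS bead mix 10 ug/ml final, 10 min RT. Signal loss = tyrosine-FITC cleavage. No-enzyme wells = max signal.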
DT40 TDP1 CPT: qHTS for Inhibitors of human tyrosyl-DNA phosphodiesterase 1 (TDP1): qHTS in cells in presence of CPT. chicken DT40 Tdp1-/-;hTDP1 cells + 20 nM CPT, ATP luminescence, 48 h. Potency, µM (titrated, usually from 46.2 µM), inactives show at the highest dose activity change, negative = growth inhibition, most hits filed as inhibitors. 420,000 compounds, 12% hits; also: potency is read from the fitted curve at half-maximal effect; % is scaled to controls: 0 for no effect and ±100 for the full control effect; nearly all actives have a fitted effect of over 55% in size
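Chicken DT40 Tdp1-/- cells complemented with human TDP1, 400 cells/well, exposed to compounds plus 20 nM camptothecin for at least 48 h at 37 C; viability read as ATP content by CellTiter-Glo luminescence.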
HepG2 viability: qHTS for Inhibitors of TGF-b: Cytotox Counterscreen; Potency, µM (highest dose often 46.1 µM), without a hit: at the top dose activity change, negative = cytotoxicity, hits mostly cytotoxic; HepG2 CAGA-GFP viability, ATP luminescence, 18 h; 410,000 compounds, 0.76% hits; AID 588856, 2011; also: potency is read from the fitted curve at half-maximal effect
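CellTiter-Glo luminescence gave cytotoxicity after 18 hours at 37 degrees C. The cells were HepG2 CAGA-GFP in 1% FBS DMEM, stimulated with 500 pg/mL TGF-beta after compound addition. %Activity was normalised to no-cell wells (complete cell-killing) and DMSO (no toxicity), and curves were fitted and classified.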
IL1B secr inh: qHTS for Inhibitors of Inflammasome Signaling: IL-1-beta AlphaLISA Primary Screen; THP-1 LPS/ATP IL-1B secretion, AlphaLISA, 16 h; hits give low values; activity change, % at 57.5 µM; 360,000 compounds, 4.7% hits; AID 743279, 2014; in the data active = activity change below about -50%; inconclusive = mostly about -30% to -49%; also: % is scaled to controls: 0 for no effect and ±100 for the full control effect
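Secreted IL-1B measured by AlphaLISA bead assay after 16 h compound exposure of THP-1 cells; compounds (final up to 57.5 uM) added 1 h before LPS (250 ng/mL) and ATP (1.25 mM) stimulation; lower signal means less secretion.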
An asterisk follows results filed as active; ? = inconclusive; · = no result given; [ ] = remark or other dose. The list is not random: actives were taken first. Their share in the collection is about 19%. Unless noted, calls follow the shape of the dose curve; as a rule, active = well fitted curve in the direction sought with a large enough effect; inconclusive = small, poorly fitted or top-dose-only effect, or another doubt; inactive = no such curve, though single readings can be large; an effect the other way counts as inactive or inconclusive.

SMILES	TDP1 cell noCPT	TGFb SMAD3 inh	TDP1 inh	DT40 TDP1 CPT	HepG2 viability	IL1B secr inh
O=c1cnn(Cc2ccc(F)cc2)c2ccccc12	?	8%	4%[0.0935 µM]	?	-1%	30
COc1ccc(S(=O)(=O)N2CCCC(c3cc(C(=O)NCc4cccnc4)no3)C2)cc1 (stereo not drawn)	?	53%	·	23µM*	29%	3
CC(C)CC(NC(=O)C1CCC(=O)N1C(=O)OCc1ccccc1)C(=O)NC(Cc1ccccc1)C(N)=O (stereo not drawn)	?	-16%	4%	-17%	1%	0
O=C(O)CC(c1ccc(Br)cc1)N1Cc2ccccc2C1=O (stereo not drawn)	5%	2%	·	33%	10%	2
Cc1c(C(=O)Nc2cccc(Cl)c2)oc2ccc(S(=O)(=O)N3CCC4(CC3)OCCO4)cc12	18µM*	1%	4%	9.2µM*	0%	0
O=C(CN1CCc2ccccc2C1)Nc1ccc(F)cc1	6%	-8%	·	-10%	2%	0
O=C(Nc1ccc(N2CCCCC2)cc1)c1cncc(Br)c1	?	-8%	-2%	?	-4%	0
O=C(CCc1nnc(CCCCc2ccccc2)o1)NCCc1cccnc1	-12%	14%	-1%	-2%	9%	1
O=C1CC(c2cccc(Cl)c2Cl)c2cc3c(cc2N1)OCCO3 (stereo not drawn)	21µM*	12%	-3%	?	-3%	·
CCCc1nc2cc(C)c(Br)c(C)n2c1CC1CCCCC1	2.9µM*	·	·	4.1µM*	·	?
O=C(c1ccc(F)cc1)c1cc2ccc(O)cc2oc1=O	-24%	-11%	·	?	-52%	-12
COC(=O)c1ccc(NC(=O)c2cc[n+](Cc3ccccc3)cc2)cc1	2%	0%	·	-4%	-25%	17
CC(=O)n1cc(/C=N/NC(N)=S)c2ccccc21	-102%	-20%	3%	?	2%	-15
Oc1ccccc1C=NNC(=S)NN=Cc1ccccc1O	4.6µM*	?	·	5.2µM*	-24%	87
Cc1cccc(C)c1-n1ncc(C(=O)N2CCN(c3ccccn3)CC2)c1C1CCN(C(=O)OC(C)(C)C)CC1	18µM*	-16%	3%	?	-27%	·
CCCCn1c(=O)c2oc3ccccc3c2n(Cc2cccc(C)c2)c1=O	?	-4%	-5%	-14%	8%	·
O=C(c1ccccc1)[C@@H]1[C@@H]2C(=O)N(c3ccc(F)cc3)C(=O)[C@@H]2C2CCCN21 (stereo partly drawn)	?	?	8%	?	-52%	-59*
CC1N=C2c3ccccc3N=C(SCC(=O)NCc3ccc(Cl)cc3)N2C1=O (stereo not drawn)	?	19%	1%	?	-3%	·
O=C(c1cc2nc(-c3ccccc3)cc(-c3ccccc3)n2n1)N1CCCC1	?	6%	-5%	?	-11%	-67*
O=C(Nc1cccc(C(F)(F)F)c1)c1cc2c(=O)c3ccccc3oc2nc1C(F)(F)F	29µM*	-1%	2%	?	0%	-1
CCOC(=O)c1c(C)oc2nc(C)nc(NCc3ccc(C)cc3)c12	?	27%	2%	-99%	5%	·
N#CC(=C(O)COC(=O)CCCNC(=O)c1ccc(Cl)cc1)c1nc2ccccc2[nH]1	-18%	8%	·	?	5%	-97*
Cc1ccc(CN2CCc3nc(N4CCN(C)CC4)ncc3C2)s1	?	0%	1%	?	-36%	·
COc1ccccc1CN1CC[C@@]2(CCCN(C(=O)c3c(C)noc3C)C2)C1	-17%	·	·	-4%	·	·
Fc1ccc(-c2nnn3c2nc(NCc2ccccc2)c2ccccc23)cc1	?	-4%	1%	-17%	-1%	8
SMILES	TDP1 cell noCPT	TGFb SMAD3 inh	TDP1 inh	DT40 TDP1 CPT	HepG2 viability	IL1B secr inh
Cc1ccc(-c2csc(NC(=O)c3ccc(-c4ccccc4)cc3)n2)o1	?	13µM*	11%	16µM*	-32%	-23
O=C(CCl)c1cc2c3c(c1)CC(=O)N3CCC2	0.33µM*	-33%	6%	1.2µM*	-49%	-71*
CCOC(=O)c1ccc(NC(=O)CCC(=O)N2Cc3ccccc3Oc3ncccc32)cc1	21µM*	4%	5%	16µM*	-26%	·
COc1ccc(CCNC(=O)C(C)n2c(=O)cc(C(F)(F)F)c3c(C)nn(C)c32)cc1OC (stereo not drawn)	?	5%	2%	?	-8%	·
CSc1nc2c(sc3ccccc32)c(=O)n1Cc1ccc(C)cc1	16µM*	0%	-11%	21µM*	-3%	·
O=C(c1ccco1)n1nc(-c2ccccc2)nc1NCc1ccc(Cl)cc1	·	34%	3%	·	-14%	·
O=C(O)c1ccc(CSc2nnnn2-c2ccc(F)cc2)cc1	10%	2%	·	-3%	-8%	-2
COc1cccc(C(=O)NCCc2csc(-c3ccc(Cl)cc3)n2)c1	?	13µM*	7%	16µM*	-28%	·
Cc1cccn2c(=O)c(C(=O)NCc3ccc(F)cc3)c(O)nc12	?	2%	0%	?	-1%	·
CCCSc1nnc2c(n1)OC(CC)N(C(C)=O)c1ccccc1-2 (stereo not drawn)	-21%	-10%	·	-18%	1%	·
COc1cc(NC(=O)CCS(=O)(=O)c2nc(-c3ccc4c(c3)OCO4)cc(C(F)(F)F)n2)cc(OC)c1OC	16µM*	-23%	6%	?	-26%	·
CCOC(=O)c1c(NC(=O)COC(=O)c2ccc(C)s2)sc2c1CC(C)(C)NC2(C)C	18µM*	9%	3%	?	-29%	-59*
COc1ccccc1N(CC(=O)Nc1ccccc1C(F)(F)F)S(=O)(=O)c1cccs1	?	-25%	-3%	?	-31%	-12
CCOc1ccc(S(=O)(=O)N2CCOCC2)cc1NC(=O)CSC(=S)N1CCCC1	?	?	·	?	2%	-4
COc1cccc(N2C(=O)Nc3ccc(Br)cc3C2(O)C(=O)NCCCN(C)C)c1 (stereo not drawn)	21%	9%	·	20%	0%	21
COc1cccc(/C=N/Nc2cc(Cl)nc(C)n2)c1O	1%	-2%	3%	5%	0%	14
Cc1ccn2c(Nc3ccc4c(c3)OCO4)c(-c3ccc(N(C)C)cc3)nc2c1	?	2%	12%	13µM*	-7%	·
CCOC(=O)C1=CN(Cc2ccco2)S(=O)(=O)N(CC)C1c1cccc(OC)c1 (stereo not drawn)	-24%	-1%	2%[56.1 µM]	-22%	-9%	-14
